Bioassay records deposited in PubChem BioAssay by The Scripps Research Institute Molecular Screening Center.
Compounds with a hit are over-represented: about 4.1% of the library has one in this group of screens.
hgDAF-12 ag – hgDAF-12 agonism, primary luciferase screen; hit rate 1.8% among 370,000; HEK293 GAL4-hgDAF12 UAS-luciferase reporter, agonist luminescence; normalized to butyrate control; activation, % at 6.8 µM;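 active = activation above a cutoff set at the mean of all screened compounds plus 3 SD, cut at about 10% in these data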;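 also: 0% = DMSO wells and 100% = sodium butyrate wells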
ssDAF-12 act – activates DAF-12 receptor from parasite S. stercoralis; AID 652126; activation, % at 6.8 µM; hit rate 1% among 370,000; HEK293 ssDAF-12/GRIP1 lit1-tk-luc reporter, luminescence; % of 3 µM dafachronic acid response;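 active = activation above the mean over all tested compounds plus 3 SD, cut at about 0.9% in these data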;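 also: 0% = DMSO-only wells and 100% = 3 µM delta7-dafachronic acid wells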
hcDAF12 agonist – H. contortus DAF-12 activation, primary screen; HEK293 hcDAF-12 lit1-tk-luc reporter, luminescence; 0% DMSO, 100% Δ7-dafachronic acid; activation, % at 6.8 µM; AID 652067; hit rate 1.4% among 370,000;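 active = activation above the mean of all tested compounds plus 3 SD, cut at about 5.5% in these data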;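 also: 100% = response to 3 µM Δ7-dafachronic acid high control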
DAX1 inh-1 – NR0B1 (DAX1) inhibition; hit rate 0.99% among 340,000; inhibition, % at 6.75 µM; P51843; HEK293 Gal4-DAX1 luciferase reporter, luminescence;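 active = inhibition above the mean over all tested compounds plus 3 SD, cut at about 4.2% in these data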;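 also: 0% = DAX1-transfected cells with DMSO and 100% = empty-vector control cells with DMSO; inhibition shows as a rise in luminescence from relieved DAX1 repression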
Target sequence (P51843 207-470 limits assumed): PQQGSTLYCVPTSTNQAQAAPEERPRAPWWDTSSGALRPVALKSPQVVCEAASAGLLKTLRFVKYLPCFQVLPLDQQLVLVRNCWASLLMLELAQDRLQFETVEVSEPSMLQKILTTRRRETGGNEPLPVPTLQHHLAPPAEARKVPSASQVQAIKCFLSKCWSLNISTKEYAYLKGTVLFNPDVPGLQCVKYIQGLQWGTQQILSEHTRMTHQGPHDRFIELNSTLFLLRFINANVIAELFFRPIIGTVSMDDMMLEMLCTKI
DAX1 inh-2 – inhibitors of DAX1 repression of SF-1 activated StAR promoter; inhibition, % at 6.8 µM; hit rate 1.1% among 370,000; HEK293T StAR-luciferase reporter, SF-1/DAX-1 repression relief;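 active = inhibition above the mean over all tested compounds plus 3 SD, cut at about 3.6% in these data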;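 also: 0% = DAX-1 cells with DMSO and 100% = cells lacking DAX-1 with DMSO; higher inhibition means more luminescence from relief of DAX-1 repression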
DAX1 conf – NR0B1 (human) inhibition, confirmation; shares compounds with DAX1 inh-2; HEK293T StAR-promoter luciferase reporter, SF-1/DAX-1 repression; inhibition, % at 6.8 µM; hit rate 87% among 2,400; AID 652134;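 active = inhibition above the average of every tested compound plus 3 SD, cut at about 3.8% in these data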;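 also: 0% = DAX-1 cells with DMSO and 100% = no DAX-1 control cells with DMSO; active compounds raise luminescence by relieving repression of the StAR reporter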
SF1 mutant ctr – counter-screen for DAX1 inhibitors: nonselective inhibitors with SF-1 AF2 mutant. shares compounds with DAX1 inh-2. HEK293 StAR-luciferase, luminescence. inhibition, % at 6.8 µM. hit rate 78% among 2,400. AID 652136;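 active = inhibition above the mean of all tested compounds plus 3 SD, cut at about 3% in these data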;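 also: 0% = DAX-1 transfected cells with DMSO and 100% = cells without DAX-1 with DMSO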
Active calls of the source: *; · = not tested or not shown.

SMILES	hgDAF-12 ag	ssDAF-12 act	hcDAF12 agonist	DAX1 inh-1	DAX1 inh-2	DAX1 conf	SF1 mutant ctr
Cc1ccnc(NC(=O)c2ccc(S(=O)(=O)N3CCCCCC3)cc2)c1	7	0	3	1	9.2*	10*	5.1*
CCCCCC[C@@H](CC)CN(C(=O)Oc1ccccc1)c1ccccc1	-3	-1	-1	·	0	·	·
COc1ccc(-c2cc(NC=O)c3ncc(-c4ccc(OC)c(OC)c4)n3c2)cc1OC	0	-1	-2	·	-2	·	·
COc1ccc(C(=O)NC(=S)N2CCN(C)CC2)cc1Br	-4	-2	0	3	0	·	·
CCO[C@H]1OC(C(=O)NC2CC2)=C[C@@H](C2CCCCC2)[C@@H]1CCCO	0	-2	-1	1	0	·	·
COCC(=O)N[C@@H]1C[C@@H]2O[C@H](CO)CC[C@@H]2O[C@@H]1CCc1ccc(-c2ccccc2)cc1	0	-1	-3	·	-1	·	·
Cc1ccc(NC(=O)c2cncc(Br)c2)nc1	8	-1	2	2	4.5*	5.8*	6.3*
Cc1cc2ccccn2c1C(=O)c1ccccc1F	4	-1	-1	0	-1	·	·
CC(=O)c1sc(NC(=O)c2ccc3c(c2)OCO3)nc1C	12*	0	4	2	9.4*	9.5*	6.5*
COc1cccc(NC(=O)Nc2ccc3c(c2)OCO3)c1	10	0	3	1	8.4*	6.2*	4.9*
CCc1ccc(OCC(=O)NC2CCCCC2)c(Br)c1	9	0	4	1	6.9*	6.9*	4.4*
Cc1ccccc1CN1CCCCC(NC(=O)Nc2ccccc2)C1=O (stereo unspecified)	-4	-2	-5	·	-3	·	·
Cc1cc(C)n2nc(C(=O)Nc3ccc4c(c3)OCCO4)nc2n1	8	-1	2	0	6.0*	5.6*	3
Cc1nn(C(C)C(=O)NC2CCCCCC2)c(=O)c2nn(-c3ccccc3)c(C)c12 (stereo unspecified)	3	-1	1	1	-3	·	·
O=C(/C=C/c1ccco1)Nc1ccc2c(c1)OCO2	12*	0	2	2	6.1*	11*	6.0*
CCc1noc(C)c1C(=O)NCCc1ccccc1	6	0	4	0	5.3*	6.1*	4.8*
O=C(COc1ccc(Br)cc1)N(Cc1cccs1)C1CCS(=O)(=O)C1 (stereo unspecified)	-3	-1	-1	0	0	·	·
CN(C(=O)C1CCC(=O)N(Cc2cccc(F)c2)C1)C1CCCCC1 (stereo unspecified)	8	1	0	2	5.2*	4.0*	2
Cc1ccc(S(=O)(=O)N(Cc2ccccc2F)C(=O)N2CCN(C)CC2)cc1	1	-1	0	1	5.0*	2	1
CCO/N=C(\N)c1[nH]ncc1Br	0	0	2	-1	0	·	·
COc1nc(N=C(N)N)nc2ccc(C)cc12	2	-1	-1	·	1	·	·
Cc1ccc(NC(=O)C/C(N)=N/OC(=O)Nc2cccc(C)c2)cc1	3	-1	2	0	5.0*	2	1
COc1ccccc1OCCCC(=O)Nc1nnc(C2CCCO2)s1 (stereo unspecified)	0	-1	1	1	6.1*	4.2*	3.7*
COc1cc(C)ccc1OCc1cc(C(=O)N2CCN(C3CCCCC3)CC2)no1	11*	0	3	1	5.7*	5.7*	3.8*
O=C(COC(=O)C1Cc2ccccc2CN1C(=O)c1ccccc1)Nc1ccc(SC(F)F)cc1 (stereo unspecified)	3	-1	0	3	-1	·	·
SMILES	hgDAF-12 ag	ssDAF-12 act	hcDAF12 agonist	DAX1 inh-1	DAX1 inh-2	DAX1 conf	SF1 mutant ctr
Cc1ccc(OCc2cc(C(=O)N3CCN(C4CCCCC4)CC3)no2)cc1C	4	-1	2	2	6.4*	6.5*	4.1*
CCCC12CN3CCN(CC(C3)/C1=N\NC(=O)c1ccccc1N)C2	6	0	2	2	2	·	·
COc1ccccc1C(=O)Nc1nnc(SCC(=O)NCC2CCCO2)s1 (stereo unspecified)	11*	-1	5	1	10*	9.6*	9.2*
CC1CC(C)CN(c2oc(Cc3ccccc3)nc2C#N)C1 (stereo unspecified)	-3	-2	-2	-1	0	·	·
CC(=O)NCCC(=O)Nc1sc2c(c1-c1nc3ccccc3[nH]1)CCCC2	1	-1	0	0	-1	·	·
COc1ccc(C(=O)NNC2CC(=O)N(Cc3ccc(Cl)cc3)C2=O)cc1OC (stereo unspecified)	-2	-1	0	0	0	·	·
COc1cccc(N=CNc2cccc(OC)c2)c1	9	0	2	1	4.7*	5.4*	3.4*
C/C(=N\NC(=O)c1ccc(-n2cnnn2)cc1)c1ccc(Cl)cc1	2	-1	-1	1	0	·	·
Cc1cnc(NC(=O)CCCNC(=O)c2ccc(Cl)cc2)s1	5	0	4	2	5.5*	3	3.2*
COc1ccc(/C=N/Nc2nccnc2Cl)cc1	12*	0	5	-1	5.9*	14*	8.7*
COc1ccc(C(=O)Nc2nnc(SCC(=O)NC3CCCC3)s2)c(OC)c1	11*	2.3*	3	1	10*	8.4*	3
CC(=O)Nc1nnc(COc2ccccc2)s1	3	-1	-1	1	0	·	·
Cc1nn(-c2ccccc2)c(Cl)c1/C=N/NC(=O)OC(C)(C)C	0	0	-3	0	0	·	·
O=C(c1ccccc1)c1ccc2ccccc2n1	1	-1	-2	2	0	·	·
Cc1ccc(NC(=O)c2sccc2C)nc1	11*	1	5	2	9.7*	9.2*	7.2*
Cc1cc(C)cc(NC(=O)C(=O)NCCCN2CCCC2=O)c1	6	0	5.8*	2	7.1*	5.1*	5.3*
c1ccc(CN2CCOCC2)cc1	0	-1	1	0	0	·	·
CC[C@@]1(C(=O)OC)N[C@H](CN(C)C(=O)Nc2ccc(C(F)(F)F)cc2)[C@@H]2C(=O)N(Cc3ccccc3)C(=O)[C@@H]21	2	2.5*	0	-1	5.3*	1	1
CCOc1ccccc1-n1c(=O)c2ccccc2c2ccccc2c1=O	6	0	-4	0	0	·	·
CN1CCCN(C(=O)C2CCCN(C(=O)c3ccc4c(c3)NC(=O)CS4)C2)CC1 (stereo unspecified)	-1	-1	1	·	0	·	·
Cc1ccnc(NC(=O)c2ccc(C(=O)c3ccccc3)cc2)c1	9	-1	4	-3	9.1*	11*	3.2*
